Results filed as inconclusive are left out. A call without a number means that no potency is given here. Activity calls are given as the source filed them. The call rests on the fitted dose curve; in most records, active means well fitted curve in the direction sought with a large enough effect in the repeat runs; inconclusive means weak or mixed curves; inactive means no such curve, though single readings can be large; an effect the other way counts as inactive or inconclusive.
Assay: A CellTox Green Cytotoxicity Assay to monitor cytotoxicity in HepG2 cells - 16 hour (AID 1224876); further: nearly all actives have a fitted effect of over 45% in size
Conditions: CellTox Green fluorescence; series mostly up to 76.8 µM
Procedure, shortened: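 HepG2 cells were seeded together with the CellTox Green dye at 600 cells/well, left 5 h at 37 C/5% CO2, then given compounds in DMSO. Fluorescence from dye bound to dead-cell DNA was read repeatedly over 40 h of treatment at 37 C.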

Compound | Potency | cytotoxicity increase
C[N+](C)(C)CC(O)CCl (stereo unspecified) | inactive | –
CCNC(=O)/C=C/c1cccc(Br)c1 | inactive | –
BrC/C=C/CBr | – | -13.9% [at 15.8 µM] (inactive)
O=C(O)c1c(Cl)ccc(Cl)c1Cl | inactive | –
CCCCCCCCCCCCCCCCI | – | -9.76% [at 15.8 µM] (inactive)
COc1ccc(OC)c(NC(=O)CC(C)=O)c1 | inactive | –
CN(C)CCOCCN(C)CCO | inactive | –
CCCCC/C=C/CC(=O)OC | inactive | –
CCCCCCCCCCCCOC(C)=O | inactive | –
COc1cc2c3cc1Oc1cc(ccc1O)C[C@@H]1c4c(cc(OC)c(O)c4Oc4ccc(cc4)C[C@@H]3N(C)CC2)CC[N+]1(C)C | inactive | –
O=C(O)CCNC(=O)c1ccccc1 | inactive | –
C=C[Si](C)(C)O[Si](C)(C)C=C | inactive | –
Nc1cc(C(=O)O)ccc1Cl | inactive | –
NC(=O)C1(N2CCCCC2)CCN(CCCC(=O)c2ccc(F)cc2)CC1 | inactive | –
N#CCCOCCOCCC#N | inactive | –
C[C@H](CCC(=O)NCC(=O)O)[C@H]1CC[C@H]2[C@@H]3[C@H](O)C[C@@H]4C[C@H](O)CC[C@]4(C)[C@H]3C[C@H](O)[C@]12C | inactive | –
CCS(=O)(=O)CCn1c([N+](=O)[O-])cnc1C | inactive | –
CC(C)(c1ccc(Oc2ccc3c(c2)C(=O)OC3=O)cc1)c1ccc(Oc2ccc3c(c2)C(=O)OC3=O)cc1 | inactive | –
C=CCOc1c(Br)cc(Br)cc1Br | inactive | –

Compound | Potency | cytotoxicity increase
O=C(O)/C=C/c1ccccc1 | inactive | –
CC1=NN(c2ccc(S(=O)(=O)O)cc2)C(=O)C1N=Nc1ccccc1 (stereo unspecified) | inactive | –
CCCCC(CC)C(=O)OC(C)C (stereo unspecified) | inactive | –
SCCSCCS | inactive | –
Cc1cccc(C(=O)O)c1[N+](=O)[O-] | inactive | –
Cc1ccccc1N1CCN(CCc2nnc3n2CCCC3)CC1 | inactive | –
OC(CCN1CCCCC1)(c1ccccc1)c1ccccc1 | inactive | –
CN(C)CCCNCCC#N | inactive | –
c1ccccc1 | inactive | –
O=CN1CCOCC1 | inactive | –
CC(Cl)COP(=O)(OCC(C)Cl)OCC(C)Cl (stereo unspecified) | inactive | –
CCC1COC(=O)O1 (stereo unspecified) | inactive | –
O=C1OC(=O)c2cc(Oc3ccc4c(c3)C(=O)OC4=O)ccc21 | inactive | –
CCN(CCC#N)c1ccccc1 | inactive | –
CCCCCCCC/C=C\CCCCCCCC(=O)OC[C@@H](O)[C@H]1OC[C@H](O)[C@H]1O | inactive | –
CCC1Nc2cc(Cl)c(S(N)(=O)=O)cc2S(=O)(=O)N1 (stereo unspecified) | inactive | –
CNC(=O)NC | inactive | –
CCC(CO)CO | inactive | –
NC(Cc1c[nH]c2ccccc12)C(=O)O (stereo unspecified) | inactive | –

Assay: qHTS RealTime-Glo MT Cell Viability Assay in HepG2 cells - 32 hour (AID 1224877); further: nearly all actives have a fitted effect of over 55% in size
Conditions: RealTime-Glo luminescence; series mostly up to 76.8 µM
Procedure, shortened: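 HepG2 cells (600/well) were dispensed with RealTime-Glo reagents, incubated 5 h at 37 °C, then treated with compounds in DMSO for up to 40 h. Nonlytic NanoLuc luminescence reflecting viable cells was read at each stated time point.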

Compound | outcome | activity change, negative = cytotoxic
C[N+](C)(C)CC(O)CCl (stereo unspecified) | inactive | –
CCNC(=O)/C=C/c1cccc(Br)c1 | inactive | –
BrC/C=C/CBr | – | -0.147% [at 15.8 µM] (inactive)
O=C(O)c1c(Cl)ccc(Cl)c1Cl | inactive | –
CCCCCCCCCCCCCCCCI | – | 7.46% [at 15.8 µM] (inactive)
COc1ccc(OC)c(NC(=O)CC(C)=O)c1 | inactive | –
CN(C)CCOCCN(C)CCO | inactive | –
CCCCC/C=C/CC(=O)OC | inactive | –
CCCCCCCCCCCCOC(C)=O | inactive | –
COc1cc2c3cc1Oc1cc(ccc1O)C[C@@H]1c4c(cc(OC)c(O)c4Oc4ccc(cc4)C[C@@H]3N(C)CC2)CC[N+]1(C)C | inactive | –
O=C(O)CCNC(=O)c1ccccc1 | inactive | –
C=C[Si](C)(C)O[Si](C)(C)C=C | inactive | –
Nc1cc(C(=O)O)ccc1Cl | inactive | –
NC(=O)C1(N2CCCCC2)CCN(CCCC(=O)c2ccc(F)cc2)CC1 | inactive | –
N#CCCOCCOCCC#N | inactive | –
C[C@H](CCC(=O)NCC(=O)O)[C@H]1CC[C@H]2[C@@H]3[C@H](O)C[C@@H]4C[C@H](O)CC[C@]4(C)[C@H]3C[C@H](O)[C@]12C | inactive | –
CCS(=O)(=O)CCn1c([N+](=O)[O-])cnc1C | inactive | –
CC(C)(c1ccc(Oc2ccc3c(c2)C(=O)OC3=O)cc1)c1ccc(Oc2ccc3c(c2)C(=O)OC3=O)cc1 | inactive | –
C=CCOc1c(Br)cc(Br)cc1Br | inactive | –

Compound | outcome | activity change, negative = cytotoxic
O=C(O)/C=C/c1ccccc1 | inactive | –
CC1=NN(c2ccc(S(=O)(=O)O)cc2)C(=O)C1N=Nc1ccccc1 (stereo unspecified) | inactive | –
CCCCC(CC)C(=O)OC(C)C (stereo unspecified) | inactive | –
SCCSCCS | inactive | –
Cc1cccc(C(=O)O)c1[N+](=O)[O-] | inactive | –
Cc1ccccc1N1CCN(CCc2nnc3n2CCCC3)CC1 | inactive | –
OC(CCN1CCCCC1)(c1ccccc1)c1ccccc1 | inactive | –
CN(C)CCCNCCC#N | inactive | –
c1ccccc1 | inactive | –
O=CN1CCOCC1 | inactive | –
CC(Cl)COP(=O)(OCC(C)Cl)OCC(C)Cl (stereo unspecified) | inactive | –
CCC1COC(=O)O1 (stereo unspecified) | inactive | –
O=C1OC(=O)c2cc(Oc3ccc4c(c3)C(=O)OC4=O)ccc21 | inactive | –
CCN(CCC#N)c1ccccc1 | inactive | –
CCCCCCCC/C=C\CCCCCCCC(=O)OC[C@@H](O)[C@H]1OC[C@H](O)[C@H]1O | inactive | –
CCC1Nc2cc(Cl)c(S(N)(=O)=O)cc2S(=O)(=O)N1 (stereo unspecified) | inactive | –
CNC(=O)NC | inactive | –
CCC(CO)CO | inactive | –
NC(Cc1c[nH]c2ccccc12)C(=O)O (stereo unspecified) | inactive | –

Reference: PubChem BioAssay (Tox21)
